Screening results: PubChem BioAssay, Pan Lab, Icahn School of Medicine at Mount Sinai
This excerpt belongs to a sample that is enriched for hits.
RBX1-CUL1 inh: blocks human RBX1-Cullin-1 di-ubiquitin formation; P62877+Q13616; actives 0.6% (n = 140,000); in vitro K48 di-Ub FRET, acceptor:donor ratio, 45 min; inhibition, % at 10 µM; AID 1347404; in the data active = inhibition above about 25%
Of the large screens only hits and unclear results are named; the others gave an inactive call.

CN1CCC2=NC(=S)C(C#N)=C(c3ccc(F)cc3)C2C1 (configuration not stated)	RBX1-CUL1 inh 97
O=C1C(=O)c2ccccc2/C1=C\c1cccs1	none
O=C(c1cccnc1-c1cccc(-c2ccn[nH]2)c1)N1CCCCC1	none
COc1cccc(-c2cnnc(NCc3nc(C)cc(C)n3)n2)c1	none
COc1ccc(/C=C/C(=O)c2ccc(I)cc2)c(OC)c1	none
Cc1ccc(S(=O)(=O)Oc2cccc(/C=C3/C(=N)N4N=C(CC(C)C)SC4=NC3=O)c2)cc1	none
CCOC(=O)c1ccc(-c2ccc(/C=C3/C(=N)N4N=C(c5ccc(C)cc5)SC4=NC3=O)o2)cc1	none
O=C(NCC1CCCO1)c1ccc(N2CCCCC2)cc1 (configuration not stated)	none
O=C1NN(c2ccc(F)c(Cl)c2)C(=O)/C1=C\c1ccc(F)cc1	RBX1-CUL1 inh 77
Cc1ccc(/C=C2/C(=O)NN(c3cccc(C(F)(F)F)c3)C2=O)o1	none
Cc1nc2ccnc(Cl)c2nc1C	none
O=C(Nc1nncs1)NC(CCn1cncn1)c1ccccc1 (configuration not stated)	none
CC(/C=C/C(=O)c1ccc(C)cc1)=C\c1ccccc1	none
COc1ccc(/C=C2/C(=O)NN(c3cccc(C)c3)C2=O)cc1	none
Cc1cc(O)ccc1NS(=O)(=O)c1ccccc1	none
O=c1c2c3c(sc2n2cnnc2n1-c1ccccc1)CCC3	none
CCC1=C(C#N)C(=S)N=C2CCCC21 (configuration not stated)	none
Cc1cc2nc(CCN3CCCCC3=O)cc(=O)n2[nH]1	none
COc1ccc(C(=O)c2coc3c2C(=O)C(=O)C(Br)=C3)cc1	RBX1-CUL1 inh 102.1
CCCCC(=O)Nc1ccccc1NC(=O)C(C)C	none
N=C(N)SCC1=NC(=O)NC(=O)C1	RBX1-CUL1 inh 26
CCCCCCOC(=O)C(CCCCN1C(=O)c2ccccc2C1=O)N1C(=O)c2ccccc2C1=O (configuration not stated)	none
O=C1N=c2ccc([N+](=O)[O-])cc2=C1N=Nc1c(O)[nH]c2ccc([N+](=O)[O-])cc12	RBX1-CUL1 inh 45
Cc1cc(C(=O)Nc2sc3c(c2C(=O)NC2CC2)CCCC3)no1	none
CC(C)CC(=O)NCc1ccc(-c2nc3ncccc3o2)cc1	none
O=C1CCC(=O)N1c1cccc(Cl)c1	none
O=C(C=C1SCCS1)/C=C/c1ccco1	none
Cc1cc2c(cc1C)NC(CC(=O)Nc1ccccc1Cl)C(=O)N2 (configuration not stated)	none
CCOc1ccccc1/C=C1/SC(=O)N(CC(=O)N2CCCCC2)C1=O	none
CCN(CC1CCN(C2CCN(C)CC2)CC1)C(=O)CCC(=O)c1ccccc1	none
c1ccc(Cc2nnc3sc(C4CCCCC4)nn23)cc1	none
CCOc1cc(/C=C2\C(=O)NN(c3ccccc3)C2=O)ccc1OCc1c(F)cccc1Cl	none
CC(=O)Sc1ccc(N2C(=O)CCC2=O)cc1	RBX1-CUL1 inh 37
Cc1c(C(=O)c2ccccc2)nn(-c2ccccc2Cl)c(=N)c1C#N	none
Cc1sc2nc(-c3ccccc3)[nH]c(=O)c2c1C	none
COc1c(I)cc(I)cc1/C=C1\C(=O)NN(c2ccc(Cl)c(Cl)c2)C1=O	RBX1-CUL1 inh 89
Cn1ncc(N2CCC(CNC3CCN(c4ccccc4)CC3)C2)cc1=O (configuration not stated)	none
CCCCCCOc1cc(/C=C/C(=O)O)c(OCCCCCC)cc1/C=C/C(=O)O	RBX1-CUL1 inh 89.4
CCOC(=O)C(C(=O)OCC)C(Nc1ccc2ccccc2c1)c1ccc(F)cc1 (configuration not stated)	none
CC(C)CCCC(C)C1CCC2C3CC([N+](=O)[O-])=C4C[C@@H](Cl)CCC4(C)C3CCC12C (some centres not stated)	none
COC(=O)c1ccccc1-c1ccc(/C=C2\C(=O)NN(c3ccc(Br)cc3)C2=O)o1	none
CCC(C)NC(=O)C(C)Oc1ccccc1 (configuration not stated)	none
Cc1ccc(/C=C2\N=C(c3ccc(C)cc3)OC2=O)cc1	none
O=C1NC(=S)N(c2ccccc2)C(=O)/C1=C/c1cc(Br)ccc1O	none
CC(Nc1ccc(Br)cc1)C(=O)N/N=C/c1cccs1 (configuration not stated)	none
CCc1ccccc1NC(=O)c1ccc([N+](=O)[O-])o1	none
CN(CCC(=O)/C=C/c1ccc(Cl)c(Cl)c1)CCc1ccc2c(c1)OCO2	RBX1-CUL1 inh 83
O=C(CN1C(=O)S/C(=C/c2cccc(O)c2)C1=O)Nc1ccccc1	none
CN(C)C(=S)CC(O)(c1ccccc1)c1ccccc1	none
C=CCN1C(=O)NC(=O)/C(=C/c2cc(I)cc(I)c2OC)C1=O	none
